{"source": "ChEMBL document CHEMBL4888484", "about": "“Replenishing the malaria drug discovery pipeline: Screening and hit evaluation of the MMV Hit Generation Library 1 (HGL1) against asexual blood stage Plasmodium falciparum ,using a nano luciferase reporter read-out” (2022)", "note": "About 420 (8.8%) of roughly 4,800 compounds showed an effect of 50% or more. This excerpt belongs to a sample that is enriched for strong results."}
{"system": "Plasmodium falciparum", "experiment": "Confirmatory screen in NF54 nanoGlo assay, in single point, at 2uM, 72h", "type": "functional, Erythrocyte", "details": "timepoint 72 hour", "units": {"% Inhibition": "%"}}
{"molecule": "COc1cccc(C2C(NC(=O)c3ccoc3)CCN2C2CC2)c1", "note": "(stereo not drawn)", "% Inhibition": -10}
{"molecule": "Cc1cccc(CNC(=O)NC2CCOC2c2ccc(Cl)cc2)n1", "note": "(stereo not drawn)", "% Inhibition": -15}
{"molecule": "CCc1ccc(CN2CCC[C@H](c3ncc[nH]3)C2)nc1", "% Inhibition": 52}
{"molecule": "Cc1cccc(C)c1NC(=O)C1CCN(S(=O)(=O)c2c(C)nn(-c3ccccc3)c2C)CC1", "% Inhibition": -6}
{"molecule": "Cc1cc(C(=O)Nc2cc(Br)c(=O)n(C)c2)no1", "% Inhibition": -14}
{"molecule": "Oc1cccc(CN[C@H]2CCCc3occc32)c1Cl", "% Inhibition": 71}
{"molecule": "O=c1cc2c(nn1Cc1cccc(Cl)c1)-c1ccccc1CC2", "% Inhibition": -6}
{"molecule": "CC(=O)Nc1ncc(Br)cc1C", "% Inhibition": 3}
{"molecule": "Cc1ccc([C@@H]2c3cccn3CCCN2Cc2cccs2)cc1C", "% Inhibition": 10}
{"molecule": "COc1ccc(-c2c(-c3cccc(OC)c3)[nH]c3c2c(=O)[nH]c(=O)n3C)cc1", "% Inhibition": 74}
{"molecule": "CCc1ccc(CN2C(=O)c3c(C(=O)OC)ncn3C[C@@]2(C)C(=O)NC2CCCCCC2)cc1", "% Inhibition": 1}
{"molecule": "Cc1ccc(-n2nc(C)cc2NC(=O)CN2CCCN(c3ccc(C(F)(F)F)cn3)CC2)cc1", "% Inhibition": 6}
{"molecule": "C[C@H]1CS(=O)(=O)C[C@H]1NC(=O)Nc1ccc2ccoc2c1", "% Inhibition": -5}
{"molecule": "Cc1c(C(=O)N2CCCCC2)cccc1N1CCNC1=O", "% Inhibition": -15}
{"molecule": "CCC1CN(CCCN2C(=O)CNC2=O)CCC1c1ccccc1", "note": "(stereo not drawn)", "% Inhibition": 0}
{"molecule": "CCc1nc(C)nc(N2CCN(C[C@H](O)COc3ccccc3C)CC2)c1Cc1cccc(C)c1", "% Inhibition": 7}
{"molecule": "COCCCn1c(NS(=O)(=O)c2ccccc2)c(S(=O)(=O)c2ccc(C)cc2)c2nc3ccccc3nc21", "% Inhibition": 61}
{"molecule": "CC(=O)Nc1cccc(C#CCN2CCN(c3ccc(F)cc3)CC2)c1", "% Inhibition": -5}
{"molecule": "CN1CCC(N2CCC(CN(Cc3ccncc3)Cc3c(F)cccc3Cl)CC2)CC1", "% Inhibition": 23}
{"molecule": "Cn1c(-c2ccc(Cl)c(Cl)c2)c[n+](CC(=O)c2ccc(-c3ccccc3)cc2)c1N", "% Inhibition": 6}
{"molecule": "CC(CNC(=O)NCC(O)C1CC1)c1ccc(F)c(F)c1", "note": "(stereo not drawn)", "% Inhibition": 3}
{"molecule": "COc1ccc(C)cc1NC(=O)C[C@H]1CCN(S(C)(=O)=O)C1", "% Inhibition": 0}
{"molecule": "O=c1[nH]c2cc3c(cc2c(=O)n1CCc1nc(-c2ccccc2Br)no1)OCO3", "% Inhibition": -4}
{"molecule": "CN(CC(C)(CO)CO)C(=O)c1coc2ccccc12", "% Inhibition": -3}
{"molecule": "CCC(CC)c1ccc([C@H]2N(C(=O)c3ccc(C)cc3)CCN2S(=O)(=O)c2ccccc2)cc1", "% Inhibition": -2}
{"molecule": "Cc1cc(N2C[C@H]3CC[C@@H](C2)[C@H]3N(C)C)nc(Nc2cccc(O)c2)n1", "% Inhibition": 44}
{"molecule": "COC(c1ccc(-c2ccc(OC3CC3)cc2)cc1)C(C)N", "note": "(stereo not drawn)", "% Inhibition": -3}
{"molecule": "COc1ccc(-c2nn3c(Cc4ccccn4)nnc3s2)cc1OC", "% Inhibition": 4}
